Test results reported in the supplement of paper PMC6555819.

Experiments:
Assay in all cases: PBM binding z-score (relative to random genomic background probes); higher = stronger binding; sequences stand for … in GC…GCGATTGACAGCGTAGAATGAAGG
[1] = system: FXR:RXRa (NR concentration 270 nM, RXRa partner concentration 90 nM)
How it was run: (§1)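 Scanned fluorescence from custom Agilent 4×180K protein-binding microarrays was regression-normalized. Binding z-scores use random background probes as reference. Ligand-free nuclear receptor dimers were incubated on the arrays for 1 h and detected with antibodies against each partner (one per run).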

[2] = system: LXRa:RXRa (NR concentration 270 nM, RXRa partner concentration 90 nM)
How it was run: as §1

[3] = system: LXRa homodimer (NR concentration 270 nM)
How it was run: as §1

[4] = system: LXRb:RXRa (NR concentration 270 nM, RXRa partner concentration 90 nM)
How it was run: as §1

[5] = system: LXRb homodimer (NR concentration 270 nM)
How it was run: as §1

[6] = system: PPARa:RXRa (NR concentration 270 nM, RXRa partner concentration 90 nM)
How it was run: as §1

[7] = system: PPARg:RXRa (NR concentration 180 nM, RXRa partner concentration 90 nM)
How it was run: as §1

[8] = system: PPARg:RXRa 270nM:90nM, anti-RXR (NR concentration 270 nM, RXRa partner concentration 90 nM)
How it was run: as §1

[9] = system: PPARg:RXRa 30nM:10nM, anti-RXR (NR concentration 30 nM, RXRa partner concentration 10 nM)
How it was run: as §1

[10] = system: PPARg:RXRa 90nM:30nM, anti-RXR (NR concentration 90 nM, RXRa partner concentration 30 nM)
How it was run: as §1

[11] = system: PPARg:RXRa DBDmut IVT, anti-RXR (DBD mutation: RXRa K156A/R161A, NR concentration 270 nM, RXRa partner concentration 90 nM)
How it was run: as §1

[12] = system: PPARg:RXRa IVT, anti-PPARg (NR concentration 270 nM, RXRa partner concentration 90 nM)
How it was run: as §1

[13] = system: PPARg DBDmut:RXRa IVT, anti-PPARg (DBD mutation: PPARg1 K132A/R137A, NR concentration 270 nM, RXRa partner concentration 90 nM)
How it was run: as §1

[14] = system: PPARg DBDmut IVT, anti-PPARg (DBD mutation: PPARg1 K132A/R137A, NR concentration 270 nM)
How it was run: as §1

[15] = system: PPARg homodimer (NR concentration 180 nM)
How it was run: as §1

[16] = system: PXR:RXRa (NR concentration 270 nM, RXRa partner concentration 90 nM)
How it was run: as §1

[17] = system: PXR homodimer (NR concentration 270 nM)
How it was run: as §1

[18] = system: RARa:RXR (NR concentration 270 nM, RXRa partner concentration 90 nM)
How it was run: as §1

[19] = system: RARa homodimer (NR concentration 270 nM)
How it was run: as §1

[20] = system: RARb:RXRa (NR concentration 270 nM, RXRa partner concentration 90 nM)
How it was run: as §1

Sequence	PBM binding z-score [1]	PBM binding z-score [2]	PBM binding z-score [3]	PBM binding z-score [4]	PBM binding z-score [5]	PBM binding z-score [6]	PBM binding z-score [7]	PBM binding z-score [8]	PBM binding z-score [9]	PBM binding z-score [10]	PBM binding z-score [11]	PBM binding z-score [12]	PBM binding z-score [13]	PBM binding z-score [14]	PBM binding z-score [15]	PBM binding z-score [16]	PBM binding z-score [17]	PBM binding z-score [18]	PBM binding z-score [19]	PBM binding z-score [20]
GCATATAGGTAATTCAAGGTGAAAGTCCGATTGT	0.457	4.97	0.799	2.13	-0.412	1.9	0.967	1.51	0.0519	0.865	3.96	3.53	0.595	0.845	0.811	0.919	0.171	2.33	0.378	0.678
CCTACTGGGCCAAAGGCCATTGATTCCAATGCTC	-0.204	-0.344	-0.23	-0.115	-0.699	3.51	7.53	7.54	6.63	7.44	3.67	4.27	-1.16	-0.289	0.544	-0.131	-0.371	0.0662	-0.609	0.924
CGTCAAAGTTCAAGCTAACGTAACAGAAAGCAGC	7.1	6.1	3.7	3.81	1.32	4.93	4.58	5.18	2.29	4.32	0.497	1.77	1.34	1.15	3.13	4.47	2.52	3.3	2.21	5.24
CCTACTGGGCGACGAAAGGTCATTGATTCAGTGA	3.21	3.92	4.32	3.94	-0.175	4.31	2.37	3.74	1.35	2.73	1.64	2.57	-0.823	-0.515	1.98	4.56	0.841	4.47	0.351	3.75
CGTCAAAGTTCAAGGCAACGTAACAGAAAGCAGC	5.83	5.32	2.35	2.97	0.47	4.47	3.88	4.87	1.54	3.53	0.106	1.35	-0.0637	0.203	2.24	3.56	1.41	2.87	0.477	4.98
CTTAGTTGGTCAAGGTCACACACGCTATAGGTAC	4.69	4.17	2.15	4.03	1.14	4.51	4.28	4.71	2.33	3.77	4	4.92	0.864	1.4	2.76	4.35	2.79	4.4	2.07	4.35
GATACAGGGTCAGCTAGAGGGCAGAGTATGGAAA	4.97	3.61	0.31	3.04	-0.0711	4.5	4.11	3.6	0.823	2.38	1.36	2.69	1.37	0.18	4.2	4.38	0.747	5.63	1.68	4.51
GCTGCTAGGTCATGTTGGTCAGCTAACGGGTACG	3.46	2.59	0.616	1.75	0.329	3.03	1.62	2.3	0.174	1.38	4.28	3.3	0.275	1.15	2.55	1.49	-0.31	2.42	0.287	3.69
CCTACTGGGCCATTCAGAGGTTATTGATCATATG	0.119	0.693	0.815	0.664	-0.334	1.55	0.601	1.23	0.0553	0.458	4.41	3.71	0.418	0.252	0.658	0.724	0.159	0.877	0.171	0.712
ATATGTGGGTTATCGGGTCATTCAGTTTGCGCAT	3.03	2.75	1.74	3.53	1.8	4.86	6.89	5.78	3.08	5.43	7.02	7.14	3.15	3.66	3.07	3.93	7.1	3.81	2.31	2.42
TGAATGAGGTCAAAGATCAGGGAACGTGGCGTCG	7.57	6.26	1.74	4.88	2.72	6.45	9.41	8.31	7.23	9.22	5.48	6.25	2.11	0.903	2.17	5.41	1.74	6.5	1.38	4.99
ATCGAAAGGTCGCAGGTGAGTATACCCACCCGAA	4.98	3.65	0.17	2.74	0.436	5.01	4.34	4.73	1.5	3.31	0.692	2.78	1.46	0.551	1.95	2.89	0.199	3.82	0.721	4.09
TCTGCTTGGTCAACGATGGTCAGCTAATCTGCTA	-0.224	-0.219	-0.946	-0.549	-0.202	0.184	-0.488	0.665	1.65	0.96	0.689	0.425	0.225	-0.53	-0.633	-0.0602	-0.841	0.401	-1.62	1.17
AGTCAAAATTCACTAGGTAACGTAAGATTCAGCT	0.492	0.568	0.177	0.0874	0.267	0.989	0.791	0.81	0.61	1.03	1.45	2.58	1.21	0.716	1.09	0.12	0.568	1.48	1.44	0.258
CATACAGGGACAGCTAGGCCAGAGTAGGGACGGC	-0.116	-0.651	-0.464	-0.85	-0.351	-0.533	0.544	-0.673	-0.277	-0.633	-0.69	-0.181	-1.17	0.371	-0.647	-0.731	-0.605	-0.361	0.0521	0.723
CCTACTGGGCCATGAAAGGTCATTGATTCAGTGA	3.25	4.74	4.74	3.86	0.00492	4.16	2.9	4.17	1.44	3.24	4.45	4.58	0.322	0.328	3.71	5.2	1.71	5.37	1.41	3.62
TCTAGCTGGTCAAAGGTCACACACTCGAAATGCG	5.6	6.17	3.41	5.31	0.629	6.34	10.5	9.37	9.91	10.1	2.35	5.48	0.807	1.12	4.18	6.12	0.771	7.74	2.13	4.89
ATCGAACGGTCGACGAGGTGAGTATACACCGTTT	-0.18	-0.425	-0.327	-0.336	-0.463	-0.0739	0.937	-0.158	-0.0439	-0.375	-0.724	0.667	0.31	0.651	-0.218	-0.192	-0.411	-0.0707	-0.605	0.92
CCTGCTAGGTCAATGGTCAGCTCAAGCAGCTCGC	3.28	2.16	-0.232	1.42	0.134	3.19	4.54	5.03	2.8	5.14	4.38	4.13	2.6	-0.398	1.12	0.974	-0.482	1.88	-0.428	3.79
ATCGAAAGGTCGAAGGAGAGTATACCCACCCGAA	4.01	3.28	0.14	2.48	0.895	3.8	2.15	2.57	1.14	2.01	-0.0352	1.35	0.946	0.145	1.41	2.39	0.0516	3.11	0.728	3.62
TAGCCTAGGTCATAGGGCCAGTATAGTACGCATC	4.13	3.13	0.208	2.09	-0.248	3.7	3.32	3.46	1.43	2.75	1.41	2.83	0.326	-0.841	1.14	1.45	-0.088	2.37	-0.213	3.75
CCTTACGGGTCACTCCATGTTATAGCATCGGAGT	4.2	4.36	-0.0151	2.66	0.251	4.37	3.24	3.49	0.894	2.33	2.24	3.12	0.606	0.266	2.26	2.73	0.163	3.26	0.537	3.59
ATCGAAAGGTCGAGGAGGTGAGTATACACCGTTT	4.46	3.42	-0.194	2.55	0.629	4.26	2.8	3.19	0.595	2.06	0.255	1.9	1.49	0.557	1.47	2.86	0.184	3.41	0.666	3.94
CAACCTAGGTCACCGGAAGGTCAAAGTCCGCATG	7.05	6.32	5.53	5.93	1.49	5.6	6.23	6.31	3.11	5.38	4.96	5.75	0.0174	0.904	8.27	6.29	2.96	7.58	5.02	5.39
CAAACTAGGTCACAGAGGTCAAACTCCGTGCGTA	7.52	6.77	8.67	6.55	2.84	6.69	10.2	8.44	7.14	8.85	8.63	8.81	2.84	2.43	5.38	6.91	12.1	7.81	3.49	5.52
ATCGAAAGGTCGAAAGTGAGTATACCCACCCGAA	3.56	3.24	0.172	2.67	0.816	3.74	2.17	2.5	1.05	2.05	-0.0216	1.35	1.11	0.905	0.0924	2.02	0.265	2.62	0.478	3.19
GATACACGGTCAAGGCCAGAGTACGCGTATTGAT	0.0472	0.275	-0.18	-0.406	-0.667	-0.0579	0.695	-0.00524	-0.0944	-0.0776	0.208	0.594	-0.0876	-0.79	-0.507	0.00631	-0.314	-0.159	-0.63	2.67
ACTCGGAGGACAAATGTCAGAGCTACGCCAGTGA	-0.155	-0.111	-0.289	-0.522	-0.374	0.306	1.34	1.99	0.613	1.36	0.158	0.0513	0.143	-1.07	-0.0876	-0.536	-0.343	-0.444	-0.635	1.44
